Experimental findings from PubChem BioAssay (EPA / NIEHS) are described below.

Test [1] concerns the target Bile acid receptor (Homo sapiens) (UniProt Q96RI1). Briefly: ATG_IR1_CIS: Attagene CIS-FACTORIAL HepG2 Assay for human Nuclear Receptor Subfamily 1 Group H Member 4 (NR1H4), IR1 submotif (AID 2282946). The note with it: IR1 reporter transcription, actives raise or lower the signal. Put shortly: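 HepG2 cells transiently transfected with multiplexed cis-element reporter units read endogenous transcription factor activity. After 24 h compound exposure, reporter mRNA was quantified by RT-PCR, fluorescent labelling, HpaI digestion and capillary electrophoresis; bidirectional fitting versus DMSO baseline.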

The nature of test [2]: ATG_ISRE_CIS: Attagene CIS-FACTORIAL HepG2 Assay for human Interferon Regulatory Factor 1 (IRF1) binding to an Interferon-Stimulated Response Element (ISRE) (AID 2282948). Conditions: HepG2 ISRE cis-reporter (Attagene), mRNA transcription readout; actives raise or lower the signal. The procedure, abridged:
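Read-out: fluorescent RT-PCR products resolved by capillary electrophoresis, reporting endogenous transcription factor activity via ISRE-driven reporter mRNA in transfected HepG2 cells dosed for 24 h; gain or loss fitted relative to DMSO.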

Test [3] can be described thus: ATG_M_32_CIS: Attagene CIS-FACTORIAL HepG2 Assay for M32 Transcription Factor (Internal Marker) (AID 2282949).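 Further: background control marker of the multiplexed CIS panel rather than a real target.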 Conditions: HepG2 Attagene cis-factorial M32 reporter, mRNA; actives raise or lower the signal. The procedure, abridged: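 HepG2 transfectants (cis-regulated reporter transcription units) dosed 24 h. Reporter mRNA by RT-PCR plus CE, analysed as gain or loss relative to DMSO.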

The nature of test [4]: ATG_M_06_CIS: Attagene CIS-FACTORIAL HepG2 Assay for M06 Transcription Factor (Internal Marker) (AID 2282950). The note with it: HepG2 Attagene CIS-FACTORIAL M06 internal marker reporter; actives raise or lower the signal. The procedure, abridged:
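Fluorescence-labelled RT-PCR products from cis-promoter reporter units, cut with HpaI and resolved by capillary electrophoresis, give the signal. Cells are human HepG2, dosed for 24 h. Serves as background control, fitted relative to DMSO.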

Test [5] addresses Hypoxia-inducible factor 1-alpha (Homo sapiens) (UniProt Q16665). Briefly: ATG_HIF1a_CIS: Attagene CIS-FACTORIAL HepG2 Assay for human Hypoxia Inducible Factor 1 (HIF1A) (AID 2282951). Conditions: HepG2 Attagene cis-factorial HIF1a reporter transcription; actives raise or lower the signal. The procedure, abridged: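 HepG2, transient cis-reporter library, 24 h dosing. RNA → RT (oligo dT) → PCR → 6-FAM primer extension → HpaI → CE. Bidirectional curve fit vs DMSO.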

Test [6] addresses Hepatocyte nuclear factor 6 (Homo sapiens) (UniProt Q9UBC0). The experiment in a line: ATG_HNF6_CIS: Attagene CIS-FACTORIAL HepG2 Assay for human Hepatocyte Nuclear Factor 6 (HNF6) (AID 2282952). The note with it: HepG2 Attagene cis-factorial HNF6 reporter transcription; actives raise or lower the signal. Put shortly:
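Endogenous transcription factor activity in human HepG2 liver cells was captured through cis-regulated reporter constructs. After 24 h treatment, reporter mRNA was measured by RT-PCR with capillary electrophoresis, and activity was fitted in both directions relative to DMSO.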

Test [7] addresses Heat shock factor protein 1 (Homo sapiens) (UniProt Q00613). Briefly: ATG_HSE_CIS: Attagene CIS-FACTORIAL HepG2 Assay for human Heat Shock Transcription Factor 1 (HSE) (AID 2282953). Conditions: HepG2 HSE cis-reporter, Attagene RNA transcription; actives raise or lower the signal. The procedure, abridged:
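After a 24 h incubation with test chemical, transfected HepG2 cells were harvested for RNA; reporter transcripts were measured by RT-PCR and capillary electrophoresis. Values reflect gain or loss of signal relative to DMSO.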

The nature of test [8]: ATG_MRE_CIS: Attagene CIS-FACTORIAL HepG2 Assay for human Metal Responsive Element (MRE) (AID 2282954). The note with it: HepG2 MRE cis-reporter transcription, Attagene multiplex; actives raise or lower the signal. Put shortly:
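Endogenous MRE-dependent transcription read as reporter mRNA in transiently transfected human HepG2 cells at 24 h. RNA reverse-transcribed, PCR-amplified, labelled and resolved by capillary electrophoresis; gain or loss relative to DMSO.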

A short description of test [9]: ATG_PBREM_CIS: Attagene CIS-FACTORIAL HepG2 Assay for human Phenobarbital-responsive Enhancer Module (PBREM) (AID 2282955). Conditions: HepG2 PBREM cis-reporter, Attagene multiplexed transcription; actives raise or lower the signal. The procedure, abridged:
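HepG2, transient MRTU transfection, 24 h dosing; RNA → oligo(dT) RT → PCR → 6-FAM extension → HpaI → CE. Bidirectional fit vs DMSO.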

The target of test [10] is Paired box protein Pax-6 (Homo sapiens) (UniProt P26367). Briefly: ATG_Pax6_CIS: Attagene CIS-FACTORIAL HepG2 Assay for human Paired Box 6 (PAX6) (AID 2282956). The note with it: HepG2 CIS-FACTORIAL PAX6 reporter transcription, RNA readout; actives raise or lower the signal. The procedure, abridged:
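Readout: reporter transcript fluorescence after RT-PCR and capillary electrophoresis. Cells: HepG2, transiently transfected with cis-regulated MRTUs. Exposure 24 h. Gain or loss of signal fitted bidirectionally relative to DMSO.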

Test [11] is described as follows: ATG_PXRE_CIS: Attagene CIS-FACTORIAL HepG2 Assay for human Pregnane X Receptor Element (PXRE) (AID 2282957). The note with it: HepG2 Attagene CIS-FACTORIAL PXRE reporter, mRNA; actives raise or lower the signal. The procedure, abridged:
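Endogenous transcription factor activity in HepG2 was gauged through induction of reporter mRNA driven by a cis-regulating promoter element, sampled 24 h post-treatment. Activity was fitted in both directions against DMSO negative control.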

The nature of test [12]: ATG_RORE_CIS: Attagene CIS-FACTORIAL HepG2 Assay for human RAR-related Orphan Receptor Element (RORE) (AID 2282959). Conditions: HepG2 Attagene cis-factorial RORE reporter, mRNA; actives raise or lower the signal. Put shortly: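 Multiplexed reporter assay measuring mRNA induction from a cis promoter element in transiently transfected HepG2 cells after 24 h treatment. Detection via RT-PCR and capillary electrophoresis fluorescence; DMSO serves as baseline.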

A short description of test [13]: ATG_Sox_CIS: Attagene CIS-FACTORIAL HepG2 Assay for human SRY-box transcription factor (SOX) (AID 2282960). The note with it: HepG2 Attagene cis-factorial SOX reporter, mRNA; actives raise or lower the signal. Put shortly:
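Cells were transfected with reporter constructs under cis-regulatory promoters, then exposed to chemicals for 24 h. Reporter transcripts were quantified by fluorescence after RT-PCR and capillary electrophoresis; activity was fitted in both directions against DMSO.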

In test [14] the target is Transcription factor Sp1 (Homo sapiens) (UniProt P08047). The experiment in a line: ATG_Sp1_CIS: Attagene CIS-FACTORIAL HepG2 Assay for human Specificity Protein 1 (Sp1) (AID 2282961). The note with it: HepG2 Sp1 cis-reporter transcription, actives raise or lower the signal. The procedure, abridged: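 Measures mRNA induction of an Sp1-linked reporter in HepG2 cells 24 h post-dosing. Multiplexed reporters read by RT-PCR and capillary electrophoresis; DMSO serves as negative control and baseline.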

Test [15] is described as follows: ATG_SREBP_CIS: Attagene CIS-FACTORIAL HepG2 Assay for human Sterol Regulatory Element Binding (SREBP) (AID 2282962). The note with it: HepG2 Attagene cis-factorial SREBP reporter, mRNA; actives raise or lower the signal. The procedure, abridged: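 Readout: fluorescent reporter-transcript peaks resolved by capillary electrophoresis after RT-PCR. Cells were human HepG2 carrying transfected cis-promoter reporter constructs, dosed for 24 h. Gain or loss of signal was fitted against DMSO controls.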

Test [16] addresses Signal transducer and activator of transcription 3 (Homo sapiens) (UniProt P40763). Briefly: ATG_STAT3_CIS: Attagene CIS-FACTORIAL HepG2 Assay for human Signal Transducer and Activator of Transcription 3 (STAT3) (AID 2282963). The note with it: HepG2, Attagene cis-factorial STAT3 reporter transcription; actives raise or lower the signal. The procedure, abridged: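 Readout is reporter transcript quantified by RT-PCR and capillary electrophoresis, with 6-FAM primer extension and HpaI digestion. Total RNA is taken 24 h after dosing transiently transfected HepG2 carrying cis-regulated reporter units. Bidirectional fit against DMSO.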

The nature of test [17]: ATG_TA_CIS: Attagene CIS-FACTORIAL HepG2 Assay for human TA Basal Promoter (AID 2282964). Conditions: HepG2 Attagene CIS-factorial TA basal promoter reporter; actives raise or lower the signal. The procedure, abridged:
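Multiplexed mRNA reporter assay, HepG2, 24 h. Reporter cDNA amplified, 6-FAM primer-extended, HpaI-cut, CE-sized; DMSO = negative control and baseline.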

Test [18] in a line: ATG_TCF_b_cat_CIS: Attagene CIS-FACTORIAL HepG2 Assay for human T-Cell-Factor with beta-catenin (TCF/b-cat) (AID 2282965). Conditions: HepG2 TCF/beta-catenin cis-reporter transcription, actives raise or lower the signal. Put shortly: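 Endogenous transcription factor activity is captured through cis-promoter reporter constructs transiently introduced into human HepG2 liver cells. Induced reporter mRNA is measured after 24 h and fitted bidirectionally relative to DMSO.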

A short description of test [19]: ATG_PPRE_CIS: Attagene CIS-FACTORIAL HepG2 Assay for human Peroxisome Proliferator-activated Response Element (PPRE) (AID 2282958). The note with it: HepG2 PPRE cis-element reporter, Attagene transcription factor profiling; actives raise or lower the signal. The procedure, abridged:
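Transcript-level reporter induction in transfected HepG2 cells after 24 h chemical exposure, quantified by fluorescence from RT-PCR products separated by capillary electrophoresis.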

The structures appear in SMILES notation. Calls of active or inactive are those of the source. How the source made its calls: active means hit-call score of the fitted dose curve at least 0.9, where 1 is the maximum; inactive means score below 0.9.

Heat shock factor protein 1 (Homo sapiens), sequence (Q00613 whole entry, looked up): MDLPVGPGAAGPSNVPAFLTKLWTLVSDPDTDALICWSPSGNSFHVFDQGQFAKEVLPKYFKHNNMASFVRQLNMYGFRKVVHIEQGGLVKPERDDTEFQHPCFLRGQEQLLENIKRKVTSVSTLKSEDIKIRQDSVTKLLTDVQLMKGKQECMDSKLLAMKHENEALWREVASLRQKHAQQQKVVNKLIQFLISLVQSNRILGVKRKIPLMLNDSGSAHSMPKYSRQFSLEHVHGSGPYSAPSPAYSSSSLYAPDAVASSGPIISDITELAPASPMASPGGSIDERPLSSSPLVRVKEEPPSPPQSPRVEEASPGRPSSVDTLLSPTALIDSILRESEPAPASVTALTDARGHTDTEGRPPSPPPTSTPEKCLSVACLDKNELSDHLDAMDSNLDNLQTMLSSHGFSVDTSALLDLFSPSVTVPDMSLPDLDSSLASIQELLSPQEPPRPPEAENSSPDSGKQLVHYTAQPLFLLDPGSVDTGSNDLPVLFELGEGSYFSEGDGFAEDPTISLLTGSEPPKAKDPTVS
Hepatocyte nuclear factor 6 (Homo sapiens), sequence (Q9UBC0 whole entry, looked up): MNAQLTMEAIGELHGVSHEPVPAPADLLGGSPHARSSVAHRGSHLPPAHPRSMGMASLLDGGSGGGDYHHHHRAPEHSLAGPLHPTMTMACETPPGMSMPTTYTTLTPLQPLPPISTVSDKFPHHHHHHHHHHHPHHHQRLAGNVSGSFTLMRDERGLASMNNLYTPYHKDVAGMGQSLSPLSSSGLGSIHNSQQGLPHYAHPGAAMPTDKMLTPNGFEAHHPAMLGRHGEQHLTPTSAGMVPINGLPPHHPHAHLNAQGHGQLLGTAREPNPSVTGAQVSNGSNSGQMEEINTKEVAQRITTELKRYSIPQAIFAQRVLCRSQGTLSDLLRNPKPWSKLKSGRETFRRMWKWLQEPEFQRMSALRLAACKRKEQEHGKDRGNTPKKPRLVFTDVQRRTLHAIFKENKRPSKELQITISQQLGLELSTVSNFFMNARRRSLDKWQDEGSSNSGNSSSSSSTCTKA
Hypoxia-inducible factor 1-alpha (Homo sapiens), sequence (Q16665 whole entry, looked up): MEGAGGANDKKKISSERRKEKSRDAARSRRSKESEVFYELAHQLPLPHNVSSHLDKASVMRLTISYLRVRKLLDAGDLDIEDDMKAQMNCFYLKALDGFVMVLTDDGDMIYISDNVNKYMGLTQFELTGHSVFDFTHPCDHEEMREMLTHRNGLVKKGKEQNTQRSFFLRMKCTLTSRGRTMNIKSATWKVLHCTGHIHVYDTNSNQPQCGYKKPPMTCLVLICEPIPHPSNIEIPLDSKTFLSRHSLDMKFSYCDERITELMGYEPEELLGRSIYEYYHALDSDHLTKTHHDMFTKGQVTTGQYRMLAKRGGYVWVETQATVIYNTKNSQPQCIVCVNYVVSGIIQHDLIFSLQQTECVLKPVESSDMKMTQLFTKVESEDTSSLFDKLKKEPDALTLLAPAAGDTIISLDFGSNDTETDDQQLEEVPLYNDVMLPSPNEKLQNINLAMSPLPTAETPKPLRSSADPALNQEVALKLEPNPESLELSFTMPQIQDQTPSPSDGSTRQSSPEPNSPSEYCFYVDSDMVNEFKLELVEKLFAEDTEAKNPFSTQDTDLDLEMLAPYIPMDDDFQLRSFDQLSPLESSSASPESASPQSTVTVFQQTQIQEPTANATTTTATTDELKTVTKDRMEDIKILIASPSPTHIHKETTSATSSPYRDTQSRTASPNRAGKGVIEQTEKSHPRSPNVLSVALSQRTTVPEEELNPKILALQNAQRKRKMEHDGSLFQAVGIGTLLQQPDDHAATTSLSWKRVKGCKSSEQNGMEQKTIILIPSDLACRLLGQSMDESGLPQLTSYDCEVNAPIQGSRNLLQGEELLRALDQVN
Paired box protein Pax-6 (Homo sapiens), sequence (P26367 whole entry, looked up): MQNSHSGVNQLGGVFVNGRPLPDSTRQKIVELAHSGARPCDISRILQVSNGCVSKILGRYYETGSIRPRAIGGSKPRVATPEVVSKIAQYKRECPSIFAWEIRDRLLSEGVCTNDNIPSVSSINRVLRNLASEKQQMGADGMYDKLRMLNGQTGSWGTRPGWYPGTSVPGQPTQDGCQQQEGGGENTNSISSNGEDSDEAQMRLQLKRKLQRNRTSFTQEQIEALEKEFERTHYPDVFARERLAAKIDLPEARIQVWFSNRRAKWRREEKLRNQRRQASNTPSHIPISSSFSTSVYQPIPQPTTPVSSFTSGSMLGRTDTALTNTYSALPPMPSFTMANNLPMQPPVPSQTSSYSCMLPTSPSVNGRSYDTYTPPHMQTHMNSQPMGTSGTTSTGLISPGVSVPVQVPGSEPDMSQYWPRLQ
Transcription factor Sp1 (Homo sapiens), sequence (P08047 whole entry, looked up): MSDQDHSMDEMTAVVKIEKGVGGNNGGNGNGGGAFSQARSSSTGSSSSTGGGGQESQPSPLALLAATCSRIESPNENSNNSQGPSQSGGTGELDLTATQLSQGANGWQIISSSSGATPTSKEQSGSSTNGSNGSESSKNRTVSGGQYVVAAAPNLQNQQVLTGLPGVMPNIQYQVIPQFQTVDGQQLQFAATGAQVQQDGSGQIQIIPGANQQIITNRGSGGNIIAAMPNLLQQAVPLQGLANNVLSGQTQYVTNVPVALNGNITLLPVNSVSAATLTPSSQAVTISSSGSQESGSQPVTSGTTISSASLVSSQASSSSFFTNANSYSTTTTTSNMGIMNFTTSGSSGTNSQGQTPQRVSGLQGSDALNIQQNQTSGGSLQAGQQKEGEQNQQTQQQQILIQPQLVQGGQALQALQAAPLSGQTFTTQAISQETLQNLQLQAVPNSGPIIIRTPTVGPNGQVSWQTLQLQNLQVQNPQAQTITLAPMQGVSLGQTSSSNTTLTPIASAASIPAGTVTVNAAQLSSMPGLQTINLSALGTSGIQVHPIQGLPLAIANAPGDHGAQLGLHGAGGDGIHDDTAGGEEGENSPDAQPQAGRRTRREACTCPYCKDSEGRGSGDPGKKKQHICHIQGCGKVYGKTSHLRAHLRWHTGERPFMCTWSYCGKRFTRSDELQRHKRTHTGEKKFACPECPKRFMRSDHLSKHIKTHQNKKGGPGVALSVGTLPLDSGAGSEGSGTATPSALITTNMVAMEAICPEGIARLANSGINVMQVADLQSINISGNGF
Bile acid receptor (Homo sapiens), sequence (Q96RI1 whole entry, looked up): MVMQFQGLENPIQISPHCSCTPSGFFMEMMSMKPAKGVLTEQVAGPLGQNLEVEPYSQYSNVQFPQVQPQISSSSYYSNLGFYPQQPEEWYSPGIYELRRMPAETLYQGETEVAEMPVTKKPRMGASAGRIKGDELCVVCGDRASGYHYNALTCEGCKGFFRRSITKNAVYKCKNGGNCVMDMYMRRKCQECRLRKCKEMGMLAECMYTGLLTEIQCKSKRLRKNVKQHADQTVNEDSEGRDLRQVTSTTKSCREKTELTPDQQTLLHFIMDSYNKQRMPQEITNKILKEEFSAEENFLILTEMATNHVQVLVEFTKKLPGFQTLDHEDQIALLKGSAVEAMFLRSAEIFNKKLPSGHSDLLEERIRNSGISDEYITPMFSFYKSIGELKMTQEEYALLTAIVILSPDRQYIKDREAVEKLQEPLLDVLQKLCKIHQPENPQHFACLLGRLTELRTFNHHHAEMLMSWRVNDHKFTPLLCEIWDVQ
Signal transducer and activator of transcription 3 (Homo sapiens), sequence (P40763 whole entry, looked up): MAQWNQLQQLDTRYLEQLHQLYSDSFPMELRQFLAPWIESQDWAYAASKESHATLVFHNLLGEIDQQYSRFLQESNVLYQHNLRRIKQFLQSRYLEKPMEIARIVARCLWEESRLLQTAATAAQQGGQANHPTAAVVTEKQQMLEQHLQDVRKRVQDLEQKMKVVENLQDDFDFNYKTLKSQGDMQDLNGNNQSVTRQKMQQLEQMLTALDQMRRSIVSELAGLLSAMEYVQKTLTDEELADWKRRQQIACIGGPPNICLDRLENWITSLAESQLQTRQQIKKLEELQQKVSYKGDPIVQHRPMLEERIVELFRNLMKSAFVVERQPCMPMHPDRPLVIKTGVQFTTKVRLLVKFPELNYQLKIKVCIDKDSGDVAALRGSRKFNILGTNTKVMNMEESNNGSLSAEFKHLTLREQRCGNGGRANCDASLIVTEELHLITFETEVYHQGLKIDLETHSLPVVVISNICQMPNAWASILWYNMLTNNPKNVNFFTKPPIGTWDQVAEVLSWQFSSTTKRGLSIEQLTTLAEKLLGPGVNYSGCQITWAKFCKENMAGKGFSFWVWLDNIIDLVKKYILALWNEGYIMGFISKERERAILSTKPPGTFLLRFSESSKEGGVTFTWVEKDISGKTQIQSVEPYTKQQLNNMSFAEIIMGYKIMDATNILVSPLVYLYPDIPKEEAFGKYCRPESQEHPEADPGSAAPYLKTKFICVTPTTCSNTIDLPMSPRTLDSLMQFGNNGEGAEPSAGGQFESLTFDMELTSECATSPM

Take `O=CCc1ccccc1`: the result in [1], in [2], in test [3], in test [4], in [5] and in [6] was inactive. The outcome in test [7], in test [8], in test [9], in test [10], in [12] and in test [13] was inactive. Further, the outcome in test [14], in test [15], in test [16], in test [17] and in test [18] was inactive. The concentration at half-maximal activity (AC50) (in general, the concentration at which the activity in the assay is half-maximal) in test [11] was 9.42 µM (active).
For `C=CC(=O)OCCCC`, the outcome in test [1], in [2], in test [4], in [5], in test [6] and in [8] was inactive. The outcome in test [10], in test [11], in test [12], in [14], in [15] and in [16] was inactive. Besides, the compound was called inactive in test [17] and in test [18].
In the case of `CC(C)C(OC(=O)c1ccccc1)C(C)(C)COC(=O)c1ccccc1` (centres undefined), the result in test [1], in test [2], in [3], in test [4], in [5] and in [6] was inactive. The compound was classed as inactive in test [7], in [8], in [9], in [10], in [19] and in test [13]. The outcome in [14], in test [15], in test [16], in test [17] and in test [18] was inactive. Besides, the concentration at half-maximal activity (AC50) in [11] was 1.27 µM (active).
Regarding `N#Cc1cscn1`, the call in test [1], in test [2], in [3], in test [4], in test [6] and in test [7] was inactive. In addition, the outcome in [8], in test [9], in test [10], in [12], in test [14] and in [15] was inactive. The outcome in [16], in test [17] and in test [18] was inactive. For the same compound, in [11], the concentration at half-maximal activity (AC50) is 71.7 µM (active).
On to `CCC(C)=O`, for which the result in test [1], in [2], in test [3], in [4], in [5] and in test [6] was inactive. Moreover, the compound was classed as inactive in [7], in test [8], in [10], in test [11], in test [19] and in [12]. In addition, the compound was called inactive in test [13], in test [14], in test [15], in test [16], in [17] and in test [18].
As to `CCCCC1CCC(O)CC1` (centres undefined), the compound was classed as inactive in [1], in test [2], in test [3], in test [5], in test [6] and in [7]. Further, the call in [8], in test [9], in test [10], in test [11], in [19] and in test [12] was inactive. In addition, the compound was called inactive in test [13], in test [14], in test [15], in test [16] and in test [18].
Regarding `Oc1ccc2cc(SSc3ccc4cc(O)ccc4c3)ccc2c1`, the result in test [1], in test [4], in test [6], in test [13], in test [16] and in test [18] was inactive. Moreover, the half-maximal activity concentration (AC50) in [2] is 100 µM (active); in test [5], 30.6 µM (active); in [7], 78.1 µM (active); in test [8], 34.8 µM (active); in test [10], 27.1 µM (active); in [11], 6.48 µM (active). Further, the AC50 in test [19] was 160 µM (active); in [12], 33.5 µM (active); in test [14], 75.2 µM (active); in test [15], 8.33 µM (active); in test [17], 26.6 µM (active).
On to `Nc1ccccc1[N+](=O)[O-]`, for which the outcome in test [1], in test [2], in test [3], in test [4], in [5] and in [7] was inactive. The compound was classed as inactive in [8], in test [10], in test [11], in test [19], in [12] and in test [13]. Besides, the compound was called inactive in test [14], in test [15], in test [16] and in test [17].
